Experiment [1] in a line: small molecules captured by biotinylated probe aFSTL3 – biochemical, small-molecule microarray, fluorescence 635/667, stem cell growth factor project, primary screen (AID 1064).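 Further: measures binding of the biotinylated anti-FSTL3 antibody to printed compounds.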 As to conditions: higher = more signal.
Experiment [2] can be described thus: binders from COS7 lysate, DM2A8 probe, primary screen, torsin A project, cell lysate, small-molecule microarray, fluorescence 635/667 (AID 1065). As to conditions: higher = more signal, COS7 lysate expressing mutant human TOR1A.
Experiment [3] is described as follows: small molecules captured by biotinylated probe aFGF2 – biochemical, small-molecule microarray, fluorescence 635/667, stem cell growth factor project, primary screen (AID 1067).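 Further: measures binding of biotinylated aFGF2 protein to printed compounds on slides; z-score merges feature fluorescence and signal-to-noise across triplicate slides.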 Conditions: higher = more signal.
Experiment [4] in a line: small molecules captured by biotinylated probe aFGF10 – biochemical, small-molecule microarray, fluorescence 635/667, stem cell growth factor project, primary screen (AID 1071).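 Further: score merges 667 nm spot intensity and signal to noise from triplicate slides.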 As to conditions: higher = more signal.
Experiment [5] deals with Neurogenic locus notch homolog protein 2 (Homo sapiens) (UniProt Q04721). Kind of experiment: small molecules binding Notch2 protein – biochemical, small-molecule microarray, 635 nm fluorescence, stem cell growth factors, primary screen (AID 1073). As to conditions: higher = more signal.
Chain of Neurogenic locus notch homolog protein 2 (Homo sapiens) (Q04721 whole entry, looked up, canonical isoform): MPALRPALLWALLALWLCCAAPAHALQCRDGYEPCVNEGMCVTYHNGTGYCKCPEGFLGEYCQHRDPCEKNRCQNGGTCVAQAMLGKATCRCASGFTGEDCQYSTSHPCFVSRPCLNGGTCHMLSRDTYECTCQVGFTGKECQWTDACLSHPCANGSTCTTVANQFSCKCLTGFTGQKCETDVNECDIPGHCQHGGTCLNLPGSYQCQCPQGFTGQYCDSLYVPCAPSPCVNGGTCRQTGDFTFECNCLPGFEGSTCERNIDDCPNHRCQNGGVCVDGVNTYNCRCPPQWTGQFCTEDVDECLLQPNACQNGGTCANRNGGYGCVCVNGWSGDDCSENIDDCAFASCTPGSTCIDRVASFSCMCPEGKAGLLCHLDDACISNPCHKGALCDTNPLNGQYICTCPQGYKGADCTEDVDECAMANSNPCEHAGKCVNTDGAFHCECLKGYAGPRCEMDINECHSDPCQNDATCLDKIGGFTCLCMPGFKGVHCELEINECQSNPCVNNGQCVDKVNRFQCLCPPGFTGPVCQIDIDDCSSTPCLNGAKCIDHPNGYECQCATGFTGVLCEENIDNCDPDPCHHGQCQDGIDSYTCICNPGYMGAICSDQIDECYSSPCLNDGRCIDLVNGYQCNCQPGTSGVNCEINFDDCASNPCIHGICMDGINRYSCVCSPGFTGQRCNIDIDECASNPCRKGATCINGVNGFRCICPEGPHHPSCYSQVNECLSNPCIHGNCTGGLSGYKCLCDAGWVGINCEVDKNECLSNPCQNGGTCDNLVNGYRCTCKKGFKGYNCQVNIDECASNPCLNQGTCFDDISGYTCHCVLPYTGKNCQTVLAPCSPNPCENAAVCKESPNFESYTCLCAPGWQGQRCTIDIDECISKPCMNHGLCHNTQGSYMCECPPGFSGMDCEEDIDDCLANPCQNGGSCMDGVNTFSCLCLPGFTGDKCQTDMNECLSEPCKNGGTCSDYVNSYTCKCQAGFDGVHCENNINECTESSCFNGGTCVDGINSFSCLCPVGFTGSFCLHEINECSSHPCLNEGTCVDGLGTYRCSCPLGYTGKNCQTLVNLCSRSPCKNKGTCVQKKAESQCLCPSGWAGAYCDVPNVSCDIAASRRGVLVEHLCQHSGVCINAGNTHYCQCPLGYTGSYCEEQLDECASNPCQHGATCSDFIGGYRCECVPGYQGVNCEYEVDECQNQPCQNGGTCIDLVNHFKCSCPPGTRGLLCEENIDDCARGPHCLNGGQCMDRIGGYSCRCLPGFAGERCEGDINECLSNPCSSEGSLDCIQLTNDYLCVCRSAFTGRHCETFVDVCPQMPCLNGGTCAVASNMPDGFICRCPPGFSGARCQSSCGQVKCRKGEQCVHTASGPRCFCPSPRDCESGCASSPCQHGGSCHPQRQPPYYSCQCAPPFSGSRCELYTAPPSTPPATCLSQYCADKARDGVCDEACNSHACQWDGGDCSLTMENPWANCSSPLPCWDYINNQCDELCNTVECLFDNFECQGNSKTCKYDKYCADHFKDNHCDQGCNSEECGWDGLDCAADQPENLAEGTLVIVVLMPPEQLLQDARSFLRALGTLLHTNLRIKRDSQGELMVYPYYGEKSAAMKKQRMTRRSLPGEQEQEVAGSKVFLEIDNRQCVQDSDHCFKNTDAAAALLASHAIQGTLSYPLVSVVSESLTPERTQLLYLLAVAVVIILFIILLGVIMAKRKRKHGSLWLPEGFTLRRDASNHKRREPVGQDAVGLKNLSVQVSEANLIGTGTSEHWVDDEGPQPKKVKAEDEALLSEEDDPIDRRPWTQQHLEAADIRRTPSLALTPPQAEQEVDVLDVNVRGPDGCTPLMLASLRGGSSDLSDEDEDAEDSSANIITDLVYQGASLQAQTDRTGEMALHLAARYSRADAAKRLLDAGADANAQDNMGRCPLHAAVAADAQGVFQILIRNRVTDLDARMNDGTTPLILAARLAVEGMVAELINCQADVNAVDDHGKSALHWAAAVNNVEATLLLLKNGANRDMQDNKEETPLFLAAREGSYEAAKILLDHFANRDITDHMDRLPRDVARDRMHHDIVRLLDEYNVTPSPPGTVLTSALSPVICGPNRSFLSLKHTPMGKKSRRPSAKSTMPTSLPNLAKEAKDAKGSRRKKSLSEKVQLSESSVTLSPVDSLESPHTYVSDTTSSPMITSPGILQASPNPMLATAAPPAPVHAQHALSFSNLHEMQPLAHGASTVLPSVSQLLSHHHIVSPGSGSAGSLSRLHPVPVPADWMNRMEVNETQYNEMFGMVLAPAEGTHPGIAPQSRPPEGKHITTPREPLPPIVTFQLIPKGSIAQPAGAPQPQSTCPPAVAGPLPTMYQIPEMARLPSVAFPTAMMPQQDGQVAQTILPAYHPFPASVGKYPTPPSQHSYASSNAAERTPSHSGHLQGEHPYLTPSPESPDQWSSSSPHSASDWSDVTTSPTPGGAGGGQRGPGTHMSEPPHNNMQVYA
Experiment [6] deals with Pro-neuregulin-1, membrane-bound isoform (Homo sapiens) (UniProt Q02297). As to the kind of experiment: small molecules binding neuregulin-1 protein – biochemical, small-molecule microarray, fluorescence 635/667, psychiatric disease protein project, primary screen (AID 1075).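 Further: score combines 667 nm spot fluorescence with signal to noise.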 As to conditions: NRG1 binding, 635 nm fluorescence, higher = more signal.
Experiment [7] has as its system Neuregulin-1 EGF-like domain. As to the kind of experiment: small molecules binding NRG1 EGF domain – biochemical, small-molecule microarray, 635 nm fluorescence, primary screen (AID 1081).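 Further: binding of the protein to compounds printed on small-molecule microarray slides.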 As to conditions: higher = more signal.
Experiment [8] in a line: FRG1 expression reporter modulators in myotubes – cell-based, C2C12 myotubes, firefly/Renilla luciferase, luminescence, FRG1 inhibition for FSHD, primary screen (AID 1084). As to conditions: FRG1 promoter luciferase, higher = more signal, called active from +8 up or from −8 down.
Experiment [9] can be described thus: small molecules captured by biotinylated probe aFST – biochemical, small-molecule microarray, fluorescence 635/667, stem cell growth factor project, primary screen (AID 1086).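 Further: score merges 667 nm fluorescence with signal-to-noise of each printed compound spot.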 Conditions: higher = more signal.
The nature of experiment [10]: binders of probe aHhip on microarray, primary screen, stem cell growth factor project, biochemical, small-molecule microarray, fluorescence 635/667 (AID 1087).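 Further: score merges spot fluorescence at 667nm with spot signal to noise ratio.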 As to conditions: higher = more signal.
For experiment [11], the system named is PRMT1 (protein arginine N-methyltransferase 1). Kind of experiment: small molecules binding arginine methyltransferase PRMT1 – biochemical, small-molecule microarray, 635 nm fluorescence, primary screen (AID 1088).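 Further: binding of Prmt1 protein to compounds spotted on small-molecule microarray slides.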 Conditions: higher = more signal.
Experiment [12] can be described thus: growth effects on S. cerevisiae YJM789 – YJM789 clinical isolate, OD600, 24 h, basal, primary screen (AID 1089).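 Further: growth of clinical yeast isolate S. cerevisiae YJM 789 seeded 1000 cells per well; test concentration not given here.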 As to conditions: higher = more signal, called active from +8 up or from −8 down.
Experiment [13] in a line: S. pombe growth modifiers, basal conditions – strain 972, OD600, 24 h, no modulator, primary screen (AID 1090).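 Further: basal condition with compound alone and no growth modifier present; test concentration not given here.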 Conditions: S. pombe 972 growth, higher = more signal, called active from +8 up or from −8 down.
Experiment [14] is described as follows: budding yeast growth modifiers under rapamycin – strain BY4716, OD600, 96 h, primary screen (AID 1091). Further: test concentration not given here. Conditions: S. cerevisiae BY4716 + rapamycin, higher = more signal, called active from +8 up or from −8 down.
The target of experiment [15] is Torsin-1A-interacting protein 2 (Homo sapiens) (UniProt Q8NFQ8). Kind of experiment: small molecules binding lysate-expressed LULL1 – cell lysate, human LULL1 lysate, 635/667 nm fluorescence, primary screen (AID 1092).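 Further: probe is lysate of COS7 cells overexpressing human LULL1; score merges per-feature 667 nm fluorescence with signal-to-noise.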 As to conditions: small-molecule microarray, hLULL1 lysate binding, 635 nm fluorescence; higher = more signal.
A short description of experiment [16]: optical density change of DRC41 E. coli – strain DRC41, OD650, 24 h, E. coli filamentation project, primary screen (AID 1093).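 Further: MC1000 strain lacking acrAB efflux and sulA so SOS filamentation is blocked; test concentration not given here.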 Conditions: E. coli DRC41 growth, higher = more signal, called active from +8 up or from −8 down.
A short description of experiment [17]: probe aLefty2 binding to arrayed compounds – biochemical, biotinylated probe, 635/667 nm fluorescence, primary screen (AID 1094).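 Further: score merges spot fluorescence near 667 nm with spot signal-to-noise ratio.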 Conditions: small-molecule microarray, higher = more signal.
For experiment [18], the system named is Noggin (protein binding on small-molecule microarray). As to the kind of experiment: small molecules binding Noggin protein – biochemical, 635/667 nm fluorescence, primary screen (AID 1095).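 Further: score merges 667 nm feature fluorescence with signal to noise over triplicate slides.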 As to conditions: 635 nm fluorescence, higher = more signal.
For experiment [19], the target named is Neurogenic locus notch homolog protein 3 (Homo sapiens) (UniProt Q9UM47). As to the kind of experiment: small molecules binding NOTCH3 protein – biochemical, 635/667 nm fluorescence, primary screen (AID 1096). As to conditions: small-molecule microarray, 635 nm fluorescence, higher = more signal.
Chain of Neurogenic locus notch homolog protein 3 (Homo sapiens) (Q9UM47 whole entry, looked up): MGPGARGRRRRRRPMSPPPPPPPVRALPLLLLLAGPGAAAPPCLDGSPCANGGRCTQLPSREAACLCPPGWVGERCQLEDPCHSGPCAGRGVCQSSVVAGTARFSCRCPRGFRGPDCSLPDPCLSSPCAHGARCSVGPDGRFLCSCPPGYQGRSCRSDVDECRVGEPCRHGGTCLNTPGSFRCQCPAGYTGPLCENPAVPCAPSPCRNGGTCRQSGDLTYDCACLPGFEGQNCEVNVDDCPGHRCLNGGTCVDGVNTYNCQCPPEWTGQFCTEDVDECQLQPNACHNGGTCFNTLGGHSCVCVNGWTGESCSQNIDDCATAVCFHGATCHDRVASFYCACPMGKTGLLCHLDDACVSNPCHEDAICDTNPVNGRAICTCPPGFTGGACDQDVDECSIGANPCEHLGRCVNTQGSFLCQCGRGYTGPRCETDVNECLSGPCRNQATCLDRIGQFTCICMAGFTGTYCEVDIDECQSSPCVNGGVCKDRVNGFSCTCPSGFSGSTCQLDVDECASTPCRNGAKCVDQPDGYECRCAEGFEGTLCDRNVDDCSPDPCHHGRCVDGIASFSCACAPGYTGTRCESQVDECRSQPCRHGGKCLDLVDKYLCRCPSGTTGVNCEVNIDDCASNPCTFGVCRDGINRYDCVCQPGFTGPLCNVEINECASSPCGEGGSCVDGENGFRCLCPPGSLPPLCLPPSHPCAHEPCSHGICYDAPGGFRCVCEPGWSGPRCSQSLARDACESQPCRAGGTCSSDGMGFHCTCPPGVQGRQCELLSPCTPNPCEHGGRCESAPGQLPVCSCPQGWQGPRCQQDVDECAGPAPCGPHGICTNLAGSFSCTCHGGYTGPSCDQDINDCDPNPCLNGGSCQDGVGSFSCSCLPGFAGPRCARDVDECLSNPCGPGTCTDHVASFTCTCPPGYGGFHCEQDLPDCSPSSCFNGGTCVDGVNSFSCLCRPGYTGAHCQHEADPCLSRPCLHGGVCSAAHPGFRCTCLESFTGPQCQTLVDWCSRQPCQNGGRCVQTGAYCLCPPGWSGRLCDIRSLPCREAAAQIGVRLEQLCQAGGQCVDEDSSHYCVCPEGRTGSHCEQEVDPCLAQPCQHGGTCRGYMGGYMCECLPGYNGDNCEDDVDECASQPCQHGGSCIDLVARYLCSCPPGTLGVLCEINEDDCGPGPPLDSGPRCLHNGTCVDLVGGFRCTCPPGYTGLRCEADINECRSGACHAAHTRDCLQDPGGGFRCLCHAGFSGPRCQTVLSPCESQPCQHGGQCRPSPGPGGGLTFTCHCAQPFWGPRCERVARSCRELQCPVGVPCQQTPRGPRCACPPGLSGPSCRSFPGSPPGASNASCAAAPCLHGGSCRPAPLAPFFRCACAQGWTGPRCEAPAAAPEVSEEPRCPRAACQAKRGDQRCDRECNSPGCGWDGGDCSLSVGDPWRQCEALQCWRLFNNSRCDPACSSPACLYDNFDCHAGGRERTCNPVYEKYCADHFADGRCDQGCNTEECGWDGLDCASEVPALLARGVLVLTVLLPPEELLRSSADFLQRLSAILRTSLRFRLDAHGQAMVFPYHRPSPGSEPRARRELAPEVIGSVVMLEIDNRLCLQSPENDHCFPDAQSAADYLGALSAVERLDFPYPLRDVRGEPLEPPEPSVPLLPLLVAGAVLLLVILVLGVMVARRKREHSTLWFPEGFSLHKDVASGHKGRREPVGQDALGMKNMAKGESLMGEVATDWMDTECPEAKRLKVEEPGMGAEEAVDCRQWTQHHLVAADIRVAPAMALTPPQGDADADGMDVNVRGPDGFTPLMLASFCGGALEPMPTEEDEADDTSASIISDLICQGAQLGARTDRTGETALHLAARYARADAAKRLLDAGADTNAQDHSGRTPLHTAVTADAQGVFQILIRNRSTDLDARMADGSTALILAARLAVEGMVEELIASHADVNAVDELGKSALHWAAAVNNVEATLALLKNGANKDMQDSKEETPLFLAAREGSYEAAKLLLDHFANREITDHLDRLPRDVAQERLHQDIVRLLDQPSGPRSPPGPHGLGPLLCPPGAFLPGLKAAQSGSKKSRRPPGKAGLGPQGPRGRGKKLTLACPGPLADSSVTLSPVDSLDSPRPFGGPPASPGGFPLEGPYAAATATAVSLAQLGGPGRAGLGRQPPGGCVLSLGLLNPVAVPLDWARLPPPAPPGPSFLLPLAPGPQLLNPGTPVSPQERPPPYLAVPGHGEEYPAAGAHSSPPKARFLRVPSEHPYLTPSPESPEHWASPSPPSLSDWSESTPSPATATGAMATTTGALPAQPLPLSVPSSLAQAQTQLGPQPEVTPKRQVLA
Experiment [20] is described as follows: probe aEGFR binding to arrayed compounds – biochemical, biotinylated probe, 635/667 nm fluorescence, primary screen (AID 1097).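 Further: probe is a biotinylated anti-EGFR antibody binding compounds printed on slides; score combines fluorescence near 667 nm and signal to noise of each spot.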 As to conditions: small-molecule microarray, higher = more signal.

SMILES strings stand for the structures. Activity calls are given as the source filed them.

For the compound `COC(=O)[C@@]1(Cc2ccc(OC)cc2)[C@H]2c3cc(C(=O)N(C)C)n(Cc4nc5ccccc5[nH]4)c3C[C@H]2CN1C(=O)c1ccccc1`, the composite z-score was 0.0732 in experiment [1]; -0.401 in experiment [2]; 0.212 in [3]; 0.874 in experiment [4]; 1.76 in experiment [5]; 1.82 in [6]. The composite z-score in experiment [7] was 1.23; in experiment [9], 1.09; in experiment [10] it was 0.147; in [11], 0.777; in experiment [15], 3.61; in experiment [17], 0.3. For the same compound, the composite z-score is 0.493 in [18], 1.02 in experiment [19] and 0.329 in experiment [20]. In addition, the z-score in experiment [8] was -1.62 (inactive); in experiment [12] it was 0.591 (inactive); in [13] it was 1.49 (inactive); in experiment [14], 6.95 (inactive); in experiment [16], -0.648 (inactive).
In the case of `CN(C)CCCN1C(=O)[C@@]2(c3ccc([N+](=O)[O-])cc3)CC(=O)N(CC34CC5CC(CC(C5)C3)C4)[C@@H]2c2ccc(CO)cc21`, the composite z-score in [1] was -0.106; in [2], -0.429; in experiment [3] it was -0.0276; in [4], 0.0318; in experiment [5] it was -0.346; in experiment [6], 0.742. Further, the composite z-score is 0.72 in experiment [7]; 0.0267 in experiment [9]; 0.0024 in experiment [10]; 1.54 in [11]; 3.29 in [15]; -0.116 in [17]. Besides, the composite z-score in experiment [18] was -0.378; in experiment [19], 0.214; in [20], -0.12. Further, the z-score in experiment [8] is 0.0832 (inactive); in experiment [12], 0.296 (inactive); in experiment [13], -0.505 (inactive); in [14] it was -1.06 (inactive); in [16], 0.304 (inactive).
As for `CC(C)(C)N1CC=CC23O[C@@H]4C=CCOC(=O)[C@@H]4[C@H]2C(=O)N(CCCO)[C@@H]3C1=O` (stereo not given in full), the composite z-score in [1] is 0.698; in experiment [2], -0.182; in experiment [3], -0.199; in [4] it was -0.838; in experiment [5], -1.54; in [6], -0.475. In addition, the composite z-score in experiment [7] is 1.08; in [9] it was -1; in experiment [10], -0.0994; in experiment [11] it was -0.768; in [15] it was -0.558; in [17], -0.147. In addition, the figures for the composite z-score in experiment [18], in [19] and in [20] were -1.62, -1.54 and -0.314, respectively. The z-score in [8] was 0.619 (inactive); in experiment [12], 0.149 (inactive); in experiment [13], 0.0155 (inactive); in experiment [14], -0.288 (inactive); in experiment [16], 1.27 (inactive).
Turning to `C=C(COC)/C(=C/C[C@@H](OC(=O)c1ccncc1)c1ccc(CO)o1)c1cnc2ccccc2c1`, the composite z-score in [1] was -0.376; in experiment [2], 1.03; in [3], 0.0235; in experiment [4] it was 1.2; in experiment [5], 1.73; in experiment [6] it was 1.5. Further, the composite z-score is 1.34 in experiment [7]; 0.668 in [9]; 0.115 in [10]; 1.55 in [11]; 1.59 in experiment [15]; -0.112 in [17]. The composite z-score in experiment [18] is 1.88; in experiment [19], 1.02; in experiment [20], -0.0059. Also, the z-score was 0.487 (inactive) in experiment [8]; -0.854 (inactive) in experiment [12]; 0.536 (inactive) in experiment [13]; 0.14 (inactive) in experiment [14]; 0.647 (inactive) in [16].
In the case of `COC(=O)C1(Cc2ccccc2)C=C2C(=C(c3ccccc3)C(=O)C2C)CN1` (stereo not given), the composite z-score in experiment [1] is 2.22; in experiment [2], 0.0069; in [3], 0.731; in [4], 1.21; in experiment [5], 1.19; in [6] it was 1.45. The composite z-score in experiment [7] is 1.01; in experiment [9], 1.87; in experiment [10], 2.63; in [11] it was -1.24; in experiment [15], 1.29; in experiment [17], 1.32. For the same compound, the composite z-score in experiment [18] is -1.58; in experiment [19] it was 0.885; in experiment [20] it was 1.29. The z-score is 0.943 (inactive) in [8]; -0.175 (inactive) in experiment [12]; -0.183 (inactive) in [13]; 0.269 (inactive) in [14]; -0.749 (inactive) in experiment [16].

These data come from PubChem BioAssay.
